Experimental data taken from PMC5540273 (PLoS ONE, 2017).

Key:
Settings in all cases: concentration: 1 μM, replicates: in singlicate; n = 1
ROCK1 = test system: ROCK1
ROCK2 = test system: ROCK2
ROS1 = test system: ROS1
[1] = test system: RPS6KA4(Kin.Dom.1-N-terminal)
[2] = test system: RPS6KA4(Kin.Dom.2-C-terminal)
[3] = test system: RPS6KA5(Kin.Dom.1-N-terminal)
[4] = test system: RPS6KA5(Kin.Dom.2-C-terminal)
[5] = test system: T1, RSK1(Kin.Dom.1-N-terminal)
T1 construct: gene RPS6KA1

[6] = test system: T2, RSK1(Kin.Dom.2-C-terminal)
T2 construct: gene RPS6KA1

[7] = test system: T3, RSK2(Kin.Dom.1-N-terminal)
T3 construct: gene RPS6KA3

[8] = test system: T4, RSK2(Kin.Dom.2-C-terminal)
T4 construct: gene RPS6KA3

[9] = test system: T5, RSK3(Kin.Dom.1-N-terminal)
T5 construct: gene RPS6KA2

[10] = test system: T6, RSK3(Kin.Dom.2-C-terminal)
T6 construct: gene RPS6KA2

[11] = test system: T7, RSK4(Kin.Dom.1-N-terminal)
T7 construct: gene RPS6KA6

[12] = test system: T8, RSK4(Kin.Dom.2-C-terminal)
T8 construct: gene RPS6KA6

S6K1 = test system: S6K1
SBK1 = test system: SBK1
SGK2 = test system: SGK2
SGK3 = test system: SGK3
SGK = test system: SGK
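Also: KINOMEscan kinase panel screen.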

Structure (SMILES)	%Inh (ROCK1) [%]	%Inh (ROCK2) [%]	%Inh (ROS1) [%]	%Inh [1] [%]	%Inh [2] [%]	%Inh [3] [%]	%Inh [4] [%]	%Inh [5] [%]	%Inh [6] [%]	%Inh [7] [%]	%Inh [8] [%]	%Inh [9] [%]	%Inh [10] [%]	%Inh [11] [%]	%Inh [12] [%]	%Inh (S6K1) [%]	%Inh (SBK1) [%]	%Inh (SGK2) [%]	%Inh (SGK3) [%]	%Inh (SGK) [%]
COC(=O)c1c(-c2ccccc2)c2cc(C(=O)O)ccc2c(=O)n1Cc1ccccc1	10	0	0	0	6	11	0	0	18	0	0	0	0	0	5	0	0	25	5	23
O=C(Nc1ccc2c(c1)OCO2)NC1CCN(c2ccnc(Nc3ccc(F)cc3)n2)C1 (stereo not shown) [GSK1379724]	6	3	0	0	0	11	0	11	0	12	0	0	0	0	0	6	13	0	0	0
COc1ccccc1-c1ccc2c(NC(=O)C3CC3)n[nH]c2n1 [SB-711239]	23	6	10	9	0	13	12	11	0	0	7	0	0	4	22	7	68	4	3	0
CC1=C(C(=O)Nc2cc3cn[nH]c3cc2F)C(c2ccc(C(F)(F)F)cc2)CC(=O)N1 (stereo not shown) [GSK429286]	99.1	98.2	0	16	0	0	0	5	18	19	0	22	0	0	18	14	22	4	4	0
Fc1cccc(COc2nnc(-c3ccc4c(c3)CCO4)o2)c1	0	0	0	0	30	0	9	0	43	0	35	0	22	0	8	0	0	0	0	0
Cc1cccc(-c2nc(Nc3ccncc3)c3ccccc3n2)n1 [GW855857]	0	0	0	20	0	0	4	0	8	0	50	0	0	0	9	0	0	0	0	0
Cn1ccc2ncnc(Oc3ccc(Nc4nc5ccccc5[nH]4)cc3)c21	0	0	0	0	0	7	0	0	0	0	0	0	0	0	0	0	0	0	0	0
COc1ccc(C2=C(Nc3cccc(C(=O)O)c3)C(=O)NC2=O)cc1 [SB-390765]	20	0	14	19	17	2	9	30	7	34	8	9	2	16	30	15	35	21	22	29
Cc1c(Cn2ccn3c(=O)cc(N4CCOCC4)nc23)cccc1C(F)(F)F [GSK2289044]	0	0	8	0	0	6	11	0	0	0	23	0	6	0	11	0	14	0	4	0
Cc1cc(-c2ccc3c(c2)CC[C@@H](N[C@@H](C)c2ccccc2)C3)cnc1N.Cl [GW412617]	7	5	15	16	0	6	0	0	8	4	47	15	0	23	0	4	17	0	0	2
Cl.O=C(Nc1cccc(-c2nn3ncccc3c2-c2ccnc(Nc3cccnc3)n2)c1)c1c(F)cccc1F [GSK312879]	0	0	0	20	0	9	0	8	10	27	6	23	10	12	0	14	41	1	0	0
